Experimental data published in article PMC8384837, “Expanding the binding specificity for RNA recognition by a PUF domain”.

Tests used:
Assay in all cases: yeast three-hybrid, YBZ-1, SC-Leu-His + 0.5 mM 3-AT, 4 days
Conditions in all cases: tags: N-Gal4 AD-HA kept; label: inside an RPR1-promoter hybrid RNA with tandem MS2 sites; ssRNA
PUM1 PUF domain R7-TSV = PUM1 PUF domain R7-TSV (Homo sapiens, UniProt Q14671 828-1176, S1079T;N1080S;E1083V)
Outline: (§1)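 Pumilio-1 PUF domain libraries, randomized at the three base-contacting residues of each repeat, were co-expressed with matching RNA elements from a centromeric plasmid in strain YBZ-1, which carries a LexA–MS2 coat fusion and a HIS3 reporter. Transformants grew for four days on SC-Leu (input) or on SC-Leu-His + 0.5 mM 3-AT (selection), and the repeat regions were PCR-amplified and Illumina-sequenced. The interaction score is the log change in variant frequency from input to selection. That logarithm is base 2, with a pseudocount of 1 where a variant was absent.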

PUM1 PUF domain R8-PWA = PUM1 PUF domain R8-PWA (Homo sapiens, UniProt Q14671 828-1176, N1122P;Y1123W;Q1126A)
Outline: as §1

PUM1 PUF domain R6-LFS = molecular target: T1, PUM1 PUF domain R6-LFS (Homo sapiens, UniProt Q14671 828-1176, N1043L;Y1044F;Q1047S)
T1 sequence: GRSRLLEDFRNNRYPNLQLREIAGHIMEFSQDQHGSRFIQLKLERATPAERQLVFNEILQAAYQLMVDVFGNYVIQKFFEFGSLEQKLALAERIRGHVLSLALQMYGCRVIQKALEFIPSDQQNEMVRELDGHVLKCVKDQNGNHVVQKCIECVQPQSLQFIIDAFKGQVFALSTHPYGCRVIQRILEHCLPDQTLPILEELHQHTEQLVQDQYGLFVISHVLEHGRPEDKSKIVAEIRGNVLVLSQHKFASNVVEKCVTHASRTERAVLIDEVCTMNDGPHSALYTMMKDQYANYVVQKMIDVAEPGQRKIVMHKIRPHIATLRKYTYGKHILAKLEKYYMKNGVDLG
Outline: as §1

PUM1 PUF domain R3-ARH = PUM1 PUF domain R3-ARH (Homo sapiens, UniProt Q14671 828-1176, C935A;Q939H)
Outline: as §1

PUM1 PUF domain R4-CPL = PUM1 PUF domain R4-CPL (Homo sapiens, UniProt Q14671 828-1176, N971C;H972P;Q975L)
Outline: as §1

PUM1 PUF domain R3-YRS = PUM1 PUF domain R3-YRS (Homo sapiens, UniProt Q14671 828-1176, C935Y;Q939S)
Outline: as §1

PUM1 PUF domain R3-CNT = PUM1 PUF domain R3-CNT (Homo sapiens, UniProt Q14671 828-1176, R936N;Q939T)
Outline: as §1

PUM1 PUF domain R8-RHN = PUM1 PUF domain R8-RHN (Homo sapiens, UniProt Q14671 828-1176, N1122R;Y1123H;Q1126N)
Outline: as §1

PUM1 PUF domain R4-GQG = PUM1 PUF domain R4-GQG (Homo sapiens, UniProt Q14671 828-1176, N971G;H972Q;Q975G)
Outline: as §1

PUM1 PUF domain R4-FGQ = PUM1 PUF domain R4-FGQ (Homo sapiens, UniProt Q14671 828-1176, N971F;H972G)
Outline: as §1

PUM1 PUF domain R3-FRV = PUM1 PUF domain R3-FRV (Homo sapiens, UniProt Q14671 828-1176, C935F;Q939V)
Outline: as §1

PUM1 PUF domain R3-YWR = PUM1 PUF domain R3-YWR (Homo sapiens, UniProt Q14671 828-1176, C935Y;R936W;Q939R)
Outline: as §1

PUM1 PUF domain R7-HFP = PUM1 PUF domain R7-HFP (Homo sapiens, UniProt Q14671 828-1176, S1079H;N1080F;E1083P)
Outline: as §1

PUM1 PUF domain R2-AVA = PUM1 PUF domain R2-AVA (Homo sapiens, UniProt Q14671 828-1176, N899A;Y900V;Q903A)
Outline: as §1

PUM1 PUF domain R5-KSN = PUM1 PUF domain R5-KSN (Homo sapiens, UniProt Q14671 828-1176, C1007K;R1008S;Q1011N)
Outline: as §1

PUM1 PUF domain R1-YKR = PUM1 PUF domain R1-YKR (Homo sapiens, UniProt Q14671 828-1176, S863Y;R864K;Q867R)
Outline: as §1

PUM1 PUF domain R1-RRR = PUM1 PUF domain R1-RRR (Homo sapiens, UniProt Q14671 828-1176, S863R;Q867R)
Outline: as §1

Chain of PUM1 PUF domain R3-YRS (Q14671 828-1176 C935Y/Q939S): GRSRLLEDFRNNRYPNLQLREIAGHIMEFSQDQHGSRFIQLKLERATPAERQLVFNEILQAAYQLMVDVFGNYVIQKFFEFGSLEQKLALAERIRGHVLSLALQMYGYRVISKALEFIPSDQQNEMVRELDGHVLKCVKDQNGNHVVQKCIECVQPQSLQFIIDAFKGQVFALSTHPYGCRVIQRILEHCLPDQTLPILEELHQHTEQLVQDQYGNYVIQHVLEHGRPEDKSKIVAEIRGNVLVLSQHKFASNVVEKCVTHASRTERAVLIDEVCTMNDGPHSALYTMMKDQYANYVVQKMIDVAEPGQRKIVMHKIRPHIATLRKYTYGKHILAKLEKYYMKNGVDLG
Chain of PUM1 PUF domain R4-CPL (Q14671 828-1176 N971C/H972P/Q975L): as the sequence (Q14671 828-1176 C935Y/Q939S) above, with Y108C, S112Q, N144C, H145P, Q148L counted along it
Chain of PUM1 PUF domain R1-RRR (Q14671 828-1176 S863R/Q867R): as the sequence (Q14671 828-1176 C935Y/Q939S) above, with S36R, Q40R, Y108C, S112Q counted along it
Chain of PUM1 PUF domain R3-CNT (Q14671 828-1176 R936N/Q939T): as the sequence (Q14671 828-1176 C935Y/Q939S) above, with Y108C, R109N, S112T counted along it
Chain of PUM1 PUF domain R5-KSN (Q14671 828-1176 C1007K/R1008S/Q1011N): as the sequence (Q14671 828-1176 C935Y/Q939S) above, with Y108C, S112Q, C180K, R181S, Q184N counted along it
Chain of PUM1 PUF domain R8-RHN (Q14671 828-1176 N1122R/Y1123H/Q1126N): as the sequence (Q14671 828-1176 C935Y/Q939S) above, with Y108C, S112Q, N295R, Y296H, Q299N counted along it
Chain of PUM1 PUF domain R2-AVA (Q14671 828-1176 N899A/Y900V/Q903A): as the sequence (Q14671 828-1176 C935Y/Q939S) above, with N72A, Y73V, Q76A, Y108C, S112Q counted along it
Chain of PUM1 PUF domain R3-YWR (Q14671 828-1176 C935Y/R936W/Q939R): as the sequence (Q14671 828-1176 C935Y/Q939S) above, with R109W, S112R counted along it
Chain of PUM1 PUF domain R1-YKR (Q14671 828-1176 S863Y/R864K/Q867R): as the sequence (Q14671 828-1176 C935Y/Q939S) above, with S36Y, R37K, Q40R, Y108C, S112Q counted along it
Chain of PUM1 PUF domain R4-FGQ (Q14671 828-1176 N971F/H972G): as the sequence (Q14671 828-1176 C935Y/Q939S) above, with Y108C, S112Q, N144F, H145G counted along it

In the case of “GGCUAGAACUAGUGGAUCCCCCGGCGCCCGGCGGCUCGAGCCCGGGUAAGUUUAAAUAGUCUGCAUGCCGCCGGGCGCCAUGCCUGCAGGUCGACUCUAGAAAACAUG”, the binding signal (PUM1 PUF domain R7-TSV) is reported as 2.77 log2 enrichment (interaction score).
In the case of “GGCUAGAACUAGUGGAUCCCCCGGCGCCCGGCGGCUCGAGCCCGGGUAAGUGUAAAUAGUCUGCAUGCCGCCGGGCGCCAUGCCUGCAGGUCGACUCUAGAAAACAUG”, the binding signal (PUM1 PUF domain R8-PWA) is reported as 2.2 log2 enrichment (interaction score), the binding signal (PUM1 PUF domain R6-LFS) is reported as 1.98 log2 enrichment (interaction score) and the binding signal (PUM1 PUF domain R3-ARH) is reported as 3.26 log2 enrichment (interaction score). The binding signal (PUM1 PUF domain R4-CPL) was 3.68 log2 enrichment (interaction score), the binding signal (PUM1 PUF domain R3-YRS) was 1.29 log2 enrichment (interaction score) and the binding signal (PUM1 PUF domain R3-CNT) was 2.18 log2 enrichment (interaction score).
“GGCUAGAACUAGUGGAUCCCCCGGCGCCCGGCGGCUCGAGCCCGGGUAAGCGUAAAUAGUCUGCAUGCCGCCGGGCGCCAUGCCUGCAGGUCGACUCUAGAAAACAUG” was tested, and the binding signal (PUM1 PUF domain R8-PWA) was 2.7 log2 enrichment (interaction score) and the binding signal (PUM1 PUF domain R8-RHN) was 5.56 log2 enrichment (interaction score).
“GGCUAGAACUAGUGGAUCCCCCGGCGCCCGGCGGCUCGAGCCCGGGUAAGUGAAAAUAGUCUGCAUGCCGCCGGGCGCCAUGCCUGCAGGUCGACUCUAGAAAACAUG” was tested, and the binding signal (PUM1 PUF domain R6-LFS) was 5.7 log2 enrichment (interaction score).
In the case of “GGCUAGAACUAGUGGAUCCCCCGGCGCCCGGCGGCUCGAGCCCGGGUAAGUGUAUAUAGUCUGCAUGCCGCCGGGCGCCAUGCCUGCAGGUCGACUCUAGAAAACAUG”, the binding signal (PUM1 PUF domain R4-GQG) is reported as 2.39 log2 enrichment (interaction score), the binding signal (PUM1 PUF domain R4-CPL) is reported as 1.78 log2 enrichment (interaction score) and the binding signal (PUM1 PUF domain R4-FGQ) is reported as 3.63 log2 enrichment (interaction score).
“GGCUAGAACUAGUGGAUCCCCCGGCGCCCGGCGGCUCGAGCCCGGGUAAGUGUAAGUAGUCUGCAUGCCGCCGGGCGCCAUGCCUGCAGGUCGACUCUAGAAAACAUG” was tested, and the binding signal (PUM1 PUF domain R3-FRV) was 4.5 log2 enrichment (interaction score), the binding signal (PUM1 PUF domain R3-YWR) was 5.62 log2 enrichment (interaction score) and the binding signal (PUM1 PUF domain R3-YRS) was 4.29 log2 enrichment (interaction score).
In the case of “GGCUAGAACUAGUGGAUCCCCCGGCGCCCGGCGGCUCGAGCCCGGGUAAGUGUAAUUAGUCUGCAUGCCGCCGGGCGCCAUGCCUGCAGGUCGACUCUAGAAAACAUG”, the binding signal (PUM1 PUF domain R3-FRV) is reported as 1.27 log2 enrichment (interaction score).
With “GGCUAGAACUAGUGGAUCCCCCGGCGCCCGGCGGCUCGAGCCCGGGUAAGUCUAAAUAGUCUGCAUGCCGCCGGGCGCCAUGCCUGCAGGUCGACUCUAGAAAACAUG” the binding signal (PUM1 PUF domain R7-HFP) was 4.02 log2 enrichment (interaction score).
“GGCUAGAACUAGUGGAUCCCCCGGCGCCCGGCGGCUCGAGCCCGGGUAAGUGUAAAGAGUCUGCAUGCCGCCGGGCGCCAUGCCUGCAGGUCGACUCUAGAAAACAUG” was tested, and the binding signal (PUM1 PUF domain R2-AVA) was 2.41 log2 enrichment (interaction score).
In the case of “GGCUAGAACUAGUGGAUCCCCCGGCGCCCGGCGGCUCGAGCCCGGGUAAGUGUCAAUAGUCUGCAUGCCGCCGGGCGCCAUGCCUGCAGGUCGACUCUAGAAAACAUG”, the binding signal (PUM1 PUF domain R5-KSN) is reported as 3.85 log2 enrichment (interaction score).
In the case of “GGCUAGAACUAGUGGAUCCCCCGGCGCCCGGCGGCUCGAGCCCGGGUAAGUGUAAAUCGUCUGCAUGCCGCCGGGCGCCAUGCCUGCAGGUCGACUCUAGAAAACAUG”, the binding signal (PUM1 PUF domain R1-YKR) is reported as 8.91 log2 enrichment (interaction score) and the binding signal (PUM1 PUF domain R1-RRR) is reported as 2.46 log2 enrichment (interaction score).
With “GGCUAGAACUAGUGGAUCCCCCGGCGCCCGGCGGCUCGAGCCCGGGUAAGUGUAAAUUGUCUGCAUGCCGCCGGGCGCCAUGCCUGCAGGUCGACUCUAGAAAACAUG” the binding signal (PUM1 PUF domain R1-RRR) was 2.49 log2 enrichment (interaction score).
